Some test systems named below: NCI-H23 lung; NCI-H226 lung; NCI-H322M lung; HOP-62 NSCLC; NCI-H460 lung; 786-0 renal; DU-145 prostate; MDA-MB-231 breast; SF-268 CNS; SNB-19 CNS; UACC-62 melanoma; SK-MEL-28 melanoma; SN12C renal; UO-31 renal; OVCAR-5 ovarian; OVCAR-3 ovarian; NCI/ADR-RES ovarian; MDA-MB-435 melanoma; MCF7 breast; KM12 colon.
Holding throughout (assay): NCI-60 one-dose screen, 48 h (100 = growth as untreated, 0 = no growth, -100 = all killed)
Conditions in all cases: 10 µM unless noted

About 83,000 compounds went through this panel and 20% of them were active in at least one assay; those are over-represented in the sample as a whole.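 Single-concentration screen, 48 h exposure, 96-well plates. Endpoint: percent growth. Below 10 = active.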 A number with no mark means an inactive call. Calls of active or inactive are those of the source.

As for `Nc1cccc2c1Oc1ccccc1O2`, the growth in the assay on NCI-H23 lung is 105%; in the assay on NCI-H226 lung, 86.2%; in the assay on NCI-H322M lung it was 102%; in the assay with HOP-62 NSCLC it was 102%; with NCI-H460 lung it was 190%; with 786-0 renal, 99.2%. Also, the growth in the assay on DU-145 prostate was 120%; with MDA-MB-231 breast, 93.1%; in the assay on SF-268 CNS, 176%; in the assay with SNB-19 CNS, 114%; in the assay with UACC-62 melanoma, 88.1%; in the assay with SK-MEL-28 melanoma it was 124%. Besides, the growth in the assay with SN12C renal was 106%; with UO-31 renal, 201%; in the assay with OVCAR-5 ovarian, 98.3%; in the assay with OVCAR-3 ovarian, 103%; with NCI/ADR-RES ovarian, 113%; with MDA-MB-435 melanoma, 105%. The growth with MCF7 breast was 137%; in the assay with KM12 colon, 114%.
Consider `CCOc1cc(/C=N\Nc2nnc(C)n2N)c(C)cc1N(CCCl)CCCl`, for which the growth in the assay on NCI-H23 lung was -20.2% (active); in the assay with NCI-H226 lung, 26.6%; in the assay with NCI-H322M lung, 11.3%; with HOP-62 NSCLC it was 22.6%; in the assay with NCI-H460 lung, 4.94% (active); with 786-0 renal, 13.1%. Besides, the growth with DU-145 prostate is 27.8%; in the assay on MDA-MB-231 breast, 38.2%; in the assay with SF-268 CNS it was 28.2%; in the assay on SNB-19 CNS it was 14.2%; with UACC-62 melanoma it was -1.59% (active); in the assay on SK-MEL-28 melanoma, 37.4%. For the same molecule, the growth with SN12C renal was 17.3%; with UO-31 renal, -42.2% (active); in the assay on OVCAR-5 ovarian it was 52.6%; in the assay with OVCAR-3 ovarian, 4.15% (active); with NCI/ADR-RES ovarian, 10.7%; with MDA-MB-435 melanoma, 7.67% (active). For the same molecule, the growth is 9.29% (active) in the assay with MCF7 breast and 13.8% in the assay with KM12 colon.
With `COc1cccc2c1C(=O)c1c(O)c3c(c(O)c1C2=O)CC(O)(/C(C)=N/NC(=O)CCC(=O)N/N=C(\C)C1(O)Cc2c(O)c4c(c(O)c2C(OC2CC(N)C(O)C(C)O2)C1)C(=O)c1c(OC)cccc1C4=O)CC3OC1CC(N)C(O)C(C)O1` (stereo not given), the growth in the assay with NCI-H23 lung is -44.8% [5 µM] (active); with NCI-H226 lung, -68.1% [5 µM] (active); in the assay on NCI-H322M lung it was -31.6% [5 µM] (active); with HOP-62 NSCLC it was -31.3% [5 µM] (active); with NCI-H460 lung, -44.3% [5 µM] (active); in the assay on 786-0 renal, -14.4% [5 µM] (active). Also, the growth was -30.5% [5 µM] (active) in the assay on DU-145 prostate; 8.46% [5 µM] (active) in the assay with MDA-MB-231 breast; -17.3% [5 µM] (active) in the assay with SF-268 CNS; -20.9% [5 µM] (active) with SNB-19 CNS; -85.4% [5 µM] (active) in the assay on UACC-62 melanoma; -56.3% [5 µM] (active) in the assay on SK-MEL-28 melanoma. Also, the growth is -5.24% [5 µM] (active) in the assay with SN12C renal; -7.96% [5 µM] (active) in the assay with UO-31 renal; -15.4% [5 µM] (active) with OVCAR-5 ovarian; -47.3% [5 µM] (active) in the assay with OVCAR-3 ovarian; 71.8% [5 µM] with NCI/ADR-RES ovarian; -85.2% [5 µM] (active) in the assay with MDA-MB-435 melanoma. In addition, the growth in the assay on MCF7 breast was 2.38% [5 µM] (active); with KM12 colon it was -29.8% [5 µM] (active).
As for `O=C(C(=O)N1CCCC1)c1cn(CCCCCn2cc(C(=O)C(=O)N3CCCC3)c3ccccc32)c2ccccc12`, the growth in the assay with NCI-H23 lung was 91.1%; in the assay with NCI-H226 lung it was 89%; in the assay with NCI-H322M lung, 93.9%; in the assay on HOP-62 NSCLC it was 102%; in the assay on NCI-H460 lung it was 91.3%; with 786-0 renal, 105%. The growth in the assay on DU-145 prostate was 100%; with MDA-MB-231 breast, 77.2%; in the assay with SF-268 CNS, 91.4%; in the assay with SNB-19 CNS it was 93.5%; in the assay with UACC-62 melanoma, 65.3%; in the assay with SK-MEL-28 melanoma, 106%. Besides, the growth with SN12C renal was 82.3%; with UO-31 renal, 61.6%; in the assay with OVCAR-5 ovarian it was 106%; with OVCAR-3 ovarian, 88.4%; in the assay with NCI/ADR-RES ovarian, 84.4%; in the assay on MDA-MB-435 melanoma, 87.6%. In addition, the growth is 86.6% in the assay with MCF7 breast and 86.3% in the assay on KM12 colon.
Take `OC1(c2ccccc2F)c2ccccc2C2=NCCN21` (stereo not given): the growth is 86.7% in the assay on NCI-H23 lung; 84.8% with NCI-H226 lung; 97.2% in the assay on NCI-H322M lung; 84.9% with HOP-62 NSCLC; 118% in the assay with NCI-H460 lung; 96.6% in the assay on 786-0 renal. The growth is 113% in the assay on DU-145 prostate; 109% in the assay on MDA-MB-231 breast; 116% in the assay with SF-268 CNS; 108% in the assay on SNB-19 CNS; 96% in the assay with UACC-62 melanoma; 109% with SK-MEL-28 melanoma. In addition, the growth is 101% in the assay on SN12C renal; 84.2% in the assay on UO-31 renal; 98.6% in the assay with OVCAR-5 ovarian; 87.9% with OVCAR-3 ovarian; 86.6% in the assay with NCI/ADR-RES ovarian; 110% in the assay with MDA-MB-435 melanoma. The values for the growth with MCF7 breast and with KM12 colon were 103% and 105%, respectively.
For `O=C(O)c1[nH]c(=O)[nH]c(=O)c1F`, the growth was 93% in the assay with NCI-H23 lung; 86.2% in the assay on NCI-H226 lung; 92.5% in the assay on NCI-H322M lung; 124% in the assay with HOP-62 NSCLC; 47.9% with NCI-H460 lung; 105% with 786-0 renal. Moreover, the growth in the assay with DU-145 prostate was 96.6%; with MDA-MB-231 breast it was 108%; in the assay with SF-268 CNS, 86.7%; in the assay with SNB-19 CNS, 91.4%; in the assay with UACC-62 melanoma, 79.6%; with SK-MEL-28 melanoma it was 94.7%. In addition, the growth in the assay with SN12C renal was 96.3%; in the assay with UO-31 renal, 65.9%; in the assay on OVCAR-5 ovarian, 104%; in the assay with OVCAR-3 ovarian it was 106%; in the assay with NCI/ADR-RES ovarian, 95%; in the assay on MDA-MB-435 melanoma it was 74.7%. Besides, the growth was 109% in the assay with MCF7 breast and 69.3% in the assay with KM12 colon.
Consider `CN(C)P1(N(C)C)=NP(N(C)C)(N(C)C)=NP(N(C)C)(N(C)C)=N1`, for which the growth in the assay on NCI-H23 lung is 106%; with NCI-H226 lung it was 99.5%; in the assay on NCI-H322M lung, 98.8%; in the assay with HOP-62 NSCLC, 99%; with NCI-H460 lung, 107%; with 786-0 renal, 101%. In addition, the growth in the assay on DU-145 prostate was 110%; in the assay with MDA-MB-231 breast, 107%; in the assay with SF-268 CNS, 105%; with SNB-19 CNS, 103%; in the assay with UACC-62 melanoma it was 103%; in the assay on SK-MEL-28 melanoma, 107%. The growth was 107% in the assay with SN12C renal; 83.1% in the assay with UO-31 renal; 104% in the assay on OVCAR-5 ovarian; 106% with OVCAR-3 ovarian; 107% in the assay with NCI/ADR-RES ovarian; 109% in the assay on MDA-MB-435 melanoma. The figures for the growth with MCF7 breast and in the assay on KM12 colon were 95.4% and 104%, respectively.

For the origin of these results see PubChem BioAssay (NCI).
